Results as given in PubChem BioAssay (EPA / NIEHS).
Active and inactive are the calls of the source. Rule for the calls: active = hit-call score of the fitted dose curve at least 0.9, where 1 is the maximum; inactive = score below 0.9.

Tests used:
[1] = BSK_3C_SRB: Viability Assessment in the BioMAP Diversity Plus: 3C Assay (AID 2283023); settings: primary human endothelial cells (HUVEC);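 note: cells read 24 h after compound dosing; fitted both ways against DMSO so a hit may be signal rise or drop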
Outline: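 Absorbance at 560 nm of sulforhodamine B-stained (0.1%) total protein served as a cytotoxicity readout in human umbilical vein endothelial cells, 24 h after chemical treatment. Signal was fitted bidirectionally relative to DMSO.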

[2] = read-out: Matrix Metallopeptidase 1 (MMP1), MMP1 (gene 4312); experiment: BSK_BE3C_MMP1: BioMAP Diversity Plus: BE3C Assay for Matrix Metallopeptidase 1 (MMP1) Biomarker Activity (AID 2283024); settings: primary human bronchial epithelial cells; actives raise or lower the signal
Outline: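 Human primary bronchial epithelial cells (BE3C system) dosed for 24 h; MMP-1 quantified by ELISA. Bidirectional fit against DMSO; cytotoxicity tracked in parallel cultures by SRB total-protein staining.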

[3] = BSK_3C_Vis: BioMAP Diversity Plus: 3C Assay for Morphology Visualization (AID 2283025); settings: primary human endothelial cells (HUVEC);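 note: fitted both ways so gain or loss versus DMSO counts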;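 for AC50: light microscopy image of cell morphology used as background control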
Outline: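 Human umbilical vein endothelial cell morphology was inspected by light microscopy 24 h after chemical dosing; scored bidirectionally relative to DMSO.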

[4] = read-out: Pselectin, SELP (gene 6403); experiment: BSK_4H_Pselectin: BioMAP Diversity Plus: 4H Assay for Pselectin Biomarker Activity (AID 2283026); settings: primary human endothelial cells (HUVEC); actives raise or lower the signal
Outline: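 Primary human umbilical vein endothelial cells were treated 24 h, and cell-surface P-selectin was then quantified by ELISA. Bidirectional fit versus DMSO; cytotoxicity checked in parallel cultures by SRB total-protein staining.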

[5] = BSK_4H_SRB: Viability Assessment in the BioMAP Diversity Plus: 4H Assay (AID 2283027); settings: primary human endothelial cells (HUVEC);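 note: cells exposed to compound for 24 h before staining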;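 for AC50: curves fitted both ways versus DMSO so AC50 may be loss or gain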
Outline: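 Human umbilical vein endothelial cells were dosed with chemical and, after 24 h, fixed with 10% TCA, stained with 0.1% sulforhodamine B, and read at 560 nm to give total protein as a cytotoxicity measure. Bidirectional fitting relative to DMSO control.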

[6] = BSK_BE3C_SRB: Viability Assessment in the BioMAP Diversity Plus: BE3C Assay (AID 2283028); settings: primary human bronchial epithelial cells;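 for AC50: fitted both ways so AC50 may mark signal gain or loss versus DMSO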
Outline: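 Cells (human bronchial epithelial, primary) are treated with chemicals, and after 24 h the parallel cultures are fixed in 10% TCA. These are then stained with 0.1% SRB and read at 560 nm. Gain or loss of signal is fitted relative to DMSO.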

[7] = read-out: Thrombomodulin, THBD (gene 7056); experiment: BSK_3C_Thrombomodulin: BioMAP Diversity Plus: 3C Assay for Thrombomodulin Biomarker Activity (AID 2283029); settings: primary human endothelial cells (HUVEC); actives raise or lower the signal
Outline: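 Human umbilical vein endothelial cells were exposed to chemicals for 24 h; cell-surface thrombomodulin quantified by ELISA, with bidirectional fitting against DMSO baseline.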

[8] = read-out: Urokinase-type plasminogen activator receptor (uPAR), PLAUR (gene 5329); experiment: BSK_4H_uPAR: BioMAP Diversity Plus: 4H Assay for Urokinase-type plasminogen activator receptor (uPAR) Biomarker Activity (AID 2283030); settings: primary human endothelial cells (HUVEC); actives raise or lower the signal
Outline: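 Cell-surface uPAR ELISA signal, measured 24 h after dosing human umbilical vein endothelial cells, was analyzed with bidirectional fitting relative to DMSO. Parallel SRB staining of total protein tracked overt cytotoxicity.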

[9] = read-out: Vascular endothelial growth factor receptor 2 (Homo sapiens) (UniProt P35968); experiment: BSK_4H_VEGFRII: BioMAP Diversity Plus: 4H Assay for Vascular endothelial growth factor receptor 2 (VEGFR2) Biomarker Activity (AID 2283031); settings: primary human endothelial cells (HUVEC); actives raise or lower the signal;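 for AC50: cell-surface VEGFR2 protein level quantified by ELISA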
Outline: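 ELISA read-out of VEGFRII in primary human umbilical vein endothelium, taken 24 h after chemical treatment. Responses are expressed relative to DMSO, with bidirectional fitting.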

[10] = read-out: Human Leukocyte Antigen - DR isotype (HLADR), HLA-DRA (gene 3122); experiment: BSK_BE3C_HLADR: BioMAP Diversity Plus: BE3C Assay for Human Leukocyte Antigen - DR isotype (HLADR) Biomarker Activity (AID 2283032); settings: primary human bronchial epithelial cells; actives raise or lower the signal
Outline: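 Human primary bronchial epithelial cells (BE3C system) exposed to compound for 24 hours; cell-surface HLA-DR measured by ELISA, fitted bidirectionally relative to DMSO. Total protein by SRB in parallel cultures tracked cytotoxicity.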

Measured: AC50

Oc1ccccc1
inactive: all assays above

NCc1cccc(C2CCN(C(=O)c3ccc(C#Cc4ccccc4F)o3)CC2)c1
inactive: [9]
active: [1] 11 µM | [2] 28.2 µM | [3] 13.3 µM | [4] 13.3 µM | [5] 15.1 µM | [6] 15.4 µM | [7] 12.7 µM | [8] 23.2 µM | [10] 6.79 µM

Clc1cc(Cl)c2c(c1)N=C1CCCCCN1C2
inactive: all assays above

CC(=O)N1CCN(c2ccc(OC[C@H]3CO[C@](Cn4ccnc4)(c4ccc(Cl)cc4Cl)O3)cc2)CC1
active: [1] 29.1 µM | [3] 37.5 µM | [4] 14.8 µM | [5] 29.6 µM | [8] 32.9 µM | [10] 33.3 µM
inactive: [2] | [6] | [7] | [9]

CCN(CC)C(=O)c1cc(S(=O)(=O)Cc2ccccc2)c(N2CCC(c3ccccc3)CC2)cc1N(CC)CCN(C)C
inactive: [9]
active: [1] 5.18 µM | [3] 6.48 µM | [4] 7.87 µM | [5] 19.2 µM | [6] 11 µM | [7] 4.43 µM | [8] 19.8 µM | [10] 8.48 µM

CC1(C)NC(=O)N(c2ccc([N+](=O)[O-])c(C(F)(F)F)c2)C1=O
inactive: all assays above

CCCC(=O)OCCC(C)C
inactive: all assays above

CC/C(=C(/CC)c1ccc(O)cc1)c1ccc(O)cc1
active: [1] 20 µM | [2] 35.1 µM | [3] 8.57 µM | [4] 20 µM | [5] 22.8 µM | [6] 33.6 µM | [8] 17.8 µM | [10] 23.4 µM
inactive: [7] | [9]

CN(C)C(=O)C1(N2CCCCC2)CCN(CC[C@@]2(c3ccc(Cl)c(Cl)c3)CN(C(=O)c3ccccc3)CCO2)CC1
inactive: [7] | [9]
active: [1] 7.1 µM | [2] 29.1 µM | [3] 12.5 µM | [4] 15.6 µM | [5] 18.9 µM | [6] 26.6 µM | [8] 12.3 µM | [10] 14.4 µM

CCCCCCCCOC(=O)c1cc(O)c(O)c(O)c1
inactive: [7] | [9]
active: [1] 20 µM | [2] 33.5 µM | [3] 37.5 µM | [4] 17.8 µM | [5] 15.1 µM | [6] 33.6 µM | [8] 37.7 µM | [10] 22 µM

CCN(Cc1cccc(S(=O)(=O)O)c1)c1ccc(C(=C2C=CC(=[N+](CC)Cc3cccc(S(=O)(=O)O)c3)C=C2)c2ccccc2S(=O)(=O)[O-])cc1
inactive: all assays above

O=C(Nc1ccc(Cl)cc1)Nc1ccc(Cl)c(Cl)c1
inactive: [2] | [3] | [6] | [7]
active: [1] 2.66 µM | [4] 2.6 µM | [5] 2.02 µM | [8] 1.92 µM | [9] 2.19 µM | [10] 1.39 µM

CCCCCCCCCCCC[N+](C)(C)C
active: [2] 18 µM | [4] 20 µM | [5] 26.9 µM | [6] 32 µM | [7] 5.28 µM | [8] 29.8 µM | [10] 28.3 µM
inactive: [9]

Cc1ncc(CO)c(CO)c1O
inactive: all assays above

COCC(C)OCC(C)OCC(C)O (stereo unspecified)
inactive: all assays above

CCCCOC(=O)CC(CC(=O)OCCCC)(OC(C)=O)C(=O)OCCCC
active: [10] 20 µM
inactive: all other assays above

CC(C)(C)c1csc(-c2cc3cc(OCc4ccccc4CC(=O)O)ccc3o2)n1
active: [1] 21.5 µM | [2] 8.45 µM | [4] 18.7 µM | [5] 20 µM | [6] 12.2 µM | [8] 21 µM | [9] 9.41 µM | [10] 6.97 µM
inactive: [3] | [7]

OCCO
not listed: [9]
inactive: all other assays above

O=C1CCC(C2CCCCC2)CC1
active: [2] 12.6 µM | [10] 25.9 µM
inactive: all other assays above

Cc1cc(F)ccc1-c1cc(N2CC[C@@H](O)[C@H]2CO)ncc1N(C)C(=O)C(C)(C)c1cc(C(F)(F)F)cc(C(F)(F)F)c1
active: [1] 9.17 µM | [2] 14.5 µM | [3] 10 µM | [4] 7.66 µM | [5] 11.9 µM | [6] 12.9 µM | [8] 10.2 µM | [9] 7.98 µM | [10] 12.8 µM
inactive: [7]

COc1cccc([C@H](O)C2CCN(CCc3ccc(F)cc3)CC2)c1OC
active: [4] 6.42 µM | [8] 0.228 µM
inactive: all other assays above

CCN(Cc1cccnc1)C(=O)c1cccc(Cl)c1[C@]1(C)C(=O)N(Cc2ccc(OC)cc2OC)c2ccc(Cl)cc21
inactive: [2] | [6] | [7] | [10]
active: [1] 6.28 µM | [3] 4.34 µM | [4] 4.73 µM | [5] 5.38 µM | [8] 5.48 µM | [9] 6.81 µM

CN(C[C@@H](CC[N+]12CCC(C3CCCCC3)(CC1)CC2)c1ccc(Cl)c(Cl)c1)C(=O)c1cc(C(F)(F)F)cc(C(F)(F)F)c1
inactive: [7] | [9]
active: [1] 12.9 µM | [2] 23.5 µM | [3] 13.3 µM | [4] 29.2 µM | [5] 16.5 µM | [6] 13 µM | [8] 29.1 µM | [10] 12.6 µM

CCO[Si](CCCNC(N)=O)(OCC)OCC
inactive: all assays above

Cc1occc1C(=O)Nc1ccc(C(=O)N2CCC(F)(F)/C(=C\C(=O)N3CCC(N4CCCCC4)CC3)c3ccccc32)cc1
active: [1] 11.5 µM
inactive: all other assays above

O=c1ccc2ccccc2o1
inactive: all assays above

O=C(O)Cc1cc(I)c(Oc2ccc(O)c(I)c2)c(I)c1
active: [2] 6.29 µM | [3] 14.5 µM | [8] 23.3 µM | [10] 17.6 µM
inactive: all other assays above

CCCCCCCCCCCCO
active: [1] 31.2 µM | [3] 38.4 µM | [4] 34.2 µM | [5] 31.1 µM | [6] 31.9 µM | [8] 30.9 µM | [9] 34 µM
inactive: [2] | [7] | [10]

O=C(O)c1ccccc1C(=O)OCc1ccccc1
inactive: all assays above

c1ccc(C[n+]2cccc3ccccc32)cc1
inactive: all assays above

CCCCCc1ccc(N)cc1
active: [1] 17.8 µM | [5] 11.7 µM | [8] 7.58 µM
inactive: all other assays above

Cc1ccc(C(C)C)cc1
inactive: all assays above

CN1C(=O)CC[C@H]1c1cccnc1
inactive: all assays above

CC(O)CC(C)(C)O (stereo unspecified)
inactive: all assays above

c1ccc2n[nH]nc2c1
inactive: all assays above

Oc1ccc2ccccc2c1
inactive: all assays above

CCCOC(=O)c1cc(O)c(O)c(O)c1
inactive: all assays above

Cc1oc2c(NC(=O)c3c(Cl)cccc3Cl)cccc2c1C(C)(C)O
active: [1] 25 µM | [2] 14.3 µM | [3] 20.7 µM | [4] 13.2 µM | [5] 15 µM | [7] 11.8 µM | [10] 18.1 µM
inactive: [6] | [8] | [9]
